HT1080-NT tox – qHTS for induction of synthetic lethality in tumor cells producing 2HG: qHTS for the HT-1080-NT fibrosarcoma cell line; hit rate 1.6% among 360,000; HT-1080-NT fibrosarcoma viability, CellTiter-Glo ATP luminescence, 48 h; AID 686970, 2013; Potency, µM (series often up to 46.1 µM), for the others: at the highest dose activity, negative = less viability, usual class: cytotoxic;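 also: NT is the 2HG producing partner of a matched IDH1 knockdown line; potency is read from the fitted curve at half-maximal effect; 0% = DMSO-treated cells and -100% = media-only wells without cells; nearly all actives have a fitted effect of over 55% in size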
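Read-out is CellTiter-Glo luminescence after 10 minutes at room temperature, following 48 hours' compound treatment of HT-1080-NT cells (750 cells/well, RPMI, 5% FBS, 37 degrees C).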
DT40 TDP1 CPT – qHTS for Inhibitors of human tyrosyl-DNA phosphodiesterase 1 (TDP1): qHTS in cells in presence of CPT | chicken DT40 Tdp1-/-;hTDP1 cells + 20 nM CPT, ATP luminescence, 48 h | Potency, µM (titrated, usually from 46.2 µM), for the others: at the highest dose activity change, negative = growth inhibition, most hits filed as inhibitors | hit rate 12% among 420,000; also: potency is read from the fitted curve at half-maximal effect; nearly all actives have a fitted effect of over 55% in size
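Chicken DT40 Tdp1-/- cells complemented with human TDP1, 400 cells/well, exposed to compounds plus 20 nM camptothecin for at least 48 h at 37 C; viability read as ATP content by CellTiter-Glo luminescence.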
HT1080 IDH1KD tx – qHTS for induction of synthetic lethality in tumor cells producing 2HG: qHTS for the HT-1080-IDH1KD cell line. hit rate 2% among 360,000. Potency, µM (series often up to 46.1 µM), without a hit: top-dose activity, negative = toxicity, hits mostly cytotoxic. HT-1080 IDH1 knockdown viability, ATP luminescence, 48 h. AID 686971, 2013;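 also: potency is read from the fitted curve at half-maximal effect; 0% = DMSO wells and -100% = cell-free medium wells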
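IDH1KD HT-1080 cells, 750/well, RPMI + 5% FBS; compound pinned after 2 h settling; 48 h, 37 °C; CellTiter-Glo luminescence; % activity normalised to DMSO and no-cell wells; curves fitted, classed by r2 and efficacy.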
IL-1B inflam inh – qHTS for Inhibitors of Inflammasome Signaling: IL-1-beta AlphaLISA Primary Screen; THP-1 LPS/ATP IL-1B secretion, AlphaLISA, 16 h; active compounds read low; activity change, % at 57.5 µM; hit rate 4.7% among 360,000; AID 743279, 2014; in the data active = activity change below about -50%; inconclusive = mostly about -30% to -49%
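THP-1 cells pretreated 1 hr with compounds (up to 57.5 uM final), then stimulated with LPS (250 ng/mL final) plus ATP (1.25 mM final); secreted IL-1B measured by AlphaLISA after 16 hr, decreased signal indicating inhibition.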
TDP1 cell noCPT – qHTS for Inhibitors of human tyrosyl-DNA phosphodiesterase 1 (TDP1): qHTS in cells in absence of CPT | DT40 Tdp1-/- hTDP1 cells, no CPT, ATP luminescence, 48 h | Potency, µM (top dose mostly 46.2 µM), for inactives: top-dose activity change, negative = growth inhibition, most hits filed as inhibitors | hit rate 15% among 420,000; also: potency is read from the fitted curve at half-maximal effect; nearly all actives have a fitted effect of over 55% in size
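Chicken DT40 Tdp1-/- cells complemented with human TDP1, screened without camptothecin (DMSO vehicle only), 400 cells/well. Compounds pin-transferred, cells incubated at 37 °C for at least 48 hr. Growth read as ATP-dependent luminescence (CellTiter-Glo, 30 min at RT).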
Active calls of the source: *; ? = inconclusive; / = not tested or not shown. Hits are enriched below; roughly 19% of the tested compounds scored in any of these assays. Unless noted, calls follow the shape of the dose curve; as a rule, active = well fitted curve in the direction sought with a large enough effect; inconclusive = small, poorly fitted or top-dose-only effect, or another doubt; inactive = no such curve, though single readings can be large; an effect the other way counts as inactive or inconclusive. Unless noted, % is scaled to controls: 0 for no effect and ±100 for the full control effect.

SMILES	HT1080-NT tox	DT40 TDP1 CPT	HT1080 IDH1KD tx	IL-1B inflam inh	TDP1 cell noCPT
COc1ccccc1CNC(=O)Cn1c(=O)oc2cc(S(=O)(=O)N3CCCC3)ccc21	2.7%	13µM*	-1.6%	0.6	29.1µM*
COC(=O)c1cc([N+](=O)[O-])c(-n2cncn2)c([N+](=O)[O-])c1	3.0%	5.8µM*	-3.4%	-14.0	5.8µM*
COc1ccccc1N(C)S(=O)(=O)c1ccc(Cl)c(C(=O)OCc2c(C)noc2C)c1	0.1%	?	-1.9%	?	23.1µM*
CCN(CC)C(=O)C1=C(C)N(Cc2ccccc2)C(=O)C(CC(=O)NCCc2ccccn2)C1 (stereo not given)	7.4%	-3.3%	6.3%	8.2	-11.6%
COc1ccc(/C=C/C(=O)Nc2cc(C(F)(F)F)ccc2Cl)cc1OC	3.7%	29.1µM*	6.1%	?	?
COc1ccccc1N1CCN(C(=O)c2ccccc2N(C)S(=O)(=O)c2ccc(C)cc2)CC1	-1.6%	?	6.3%	4.6	16.4µM*
Cn1c(SCC(=O)c2ccc(O)cc2O)nnc1-c1ccccc1	-6.7%	-4.7%	3.1%	-13.5	-0.3%
CCOC(=O)Nc1ccc2nc(Sc3ccc(Cl)cc3)sc2c1	?	5.8µM*	?	42.7	5.8µM*
CC(=O)c1cc(CC(=O)N2CCc3c([nH]c4ccccc34)C2c2ccccn2)cs1 (stereo not given)	-5.7%	?	-1.6%	-3.9	?
C/C(=N\Nc1ccc(C(F)(F)F)cn1)c1ccncc1	-4.5%	4.5%	1.3%	-14.9	-6.8%
NC(=S)Nc1cc(Cl)ccc1Cl	12.2%	14.6µM*	7.8%	-0.7	13µM*
Cc1ccc(S(C)(=O)=O)cc1C(=O)Nc1cccc(S(=O)(=O)N2CCCCCC2)c1	-13.1%	?	-18.0%	15.3	-5.8%
Cc1cccc(S(=O)(=O)c2cn(Cc3ccccc3)c3cc(N4CCCC(C)C4)c(F)cc3c2=O)c1 (stereo not given)	/	-35.9%	/	/	?
O=C(CN1C(=O)COc2ccc(S(=O)(=O)N3CCCCCC3)cc21)N1CCN(c2ccc(F)cc2)CC1	/	23.1µM*	/	/	20.6µM*
Cc1ccccc1-n1c(C)nnc1SCC(=O)NC1CCCc2ccccc21 (stereo not given)	-0.4%	-5.9%	18.4%	-13.1	-27.4%
COc1ccc(-n2c(C)nnc2SCC(=O)N2CCOCC2)cc1	8.6%	22.9%	4.9%	9.1	1.6%
COc1ccc(-c2cc(NC=O)c3ncc(-c4ccc(C(C)=O)cc4)n3c2)cc1OC	16.4µM*	16.4µM*	13µM*	-70.4*	18.4µM*
Cc1ccc(C)c(CS(=O)(=O)c2cn(CC(=O)N3CCCCC3)c3ccccc23)c1	9.0%	-0.8%	0.3%	7.4	-21.9%
O=C(NC(=S)N1CCc2ccccc21)c1ccccc1	-16.0%	20.6µM*	-17.1%	15.9	18.4µM*
COc1ccc(CNc2nc3c(-c4ccc(C)cc4)nnn3c3ccccc23)cc1	/	-25.9%	/	/	-20.0%
O=C(Cc1ccccc1)NCc1ccc2c(c1)OCO2	-4.5%	-5.7%	-3.4%	0.2	-4.6%
Cc1ccc(C)n1-c1nnc(N2CCC(C(=O)N3CCN(C)CC3)CC2)s1	0.0%	?	-7.9%	?	?
COC(=O)[C@@]1(Cc2ccc(F)cc2)[C@H]2c3cc(C(=O)N4CCCC4)n(Cc4ccc(C)o4)c3C[C@H]2CN1C(=O)c1ccccc1	?	?	20.6µM*	-86.9*	?
CC(/C=C/C=C/c1ccccc1)=N/NC(=O)CNc1ccc(C)cc1	2.0%	0.0%	-8.1%	-0.1	-10.0%
Cc1cc(C(=O)COC(=O)Cc2n[nH]c(=O)c3ccccc23)c(C)n1CC(F)(F)F	3.7%	-22.9%	-1.7%	14.0	-25.2%

High-throughput results (PubChem BioAssay)
